Laboratory results taken from PubChem BioAssay (Tox21).
Where “and” joins values, the source holds several entries; their conditions need not be identical. Identical values can stand only once. Results filed as inconclusive are left out. Entries that show only a call come without a potency. A structure can be active in one record and inactive in another. Calls of active or inactive are those of the source. Calls come from the whole dose curve; as a rule, active = well fitted inhibition curve with a large enough effect in the signal ratio in the repeat runs, with a control signal flat; inconclusive = weak or mixed curves, or effect the other way; inactive = flat fitted curve, though single readings scatter; the % refers to the signal ratio.

Biological target: D(2) dopamine receptor (Homo sapiens) (UniProt P14416)
Assay: Dopamine D2 receptor (DRD2) small molecule antagonists, cell-based qHTS assay (AID 1963595)
In short: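 Antagonism was scored as restored cAMP in HEK293-DRD2 cells. These cells were stimulated with 200 nM NKH477 and 12 nM quinpirole for 30 min at room temperature, in the presence of 0.1 mM Ro20-1724.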
Potency is the fitted concentration of half-maximal effect.

Chain of D(2) dopamine receptor (Homo sapiens) (P14416 whole entry, looked up): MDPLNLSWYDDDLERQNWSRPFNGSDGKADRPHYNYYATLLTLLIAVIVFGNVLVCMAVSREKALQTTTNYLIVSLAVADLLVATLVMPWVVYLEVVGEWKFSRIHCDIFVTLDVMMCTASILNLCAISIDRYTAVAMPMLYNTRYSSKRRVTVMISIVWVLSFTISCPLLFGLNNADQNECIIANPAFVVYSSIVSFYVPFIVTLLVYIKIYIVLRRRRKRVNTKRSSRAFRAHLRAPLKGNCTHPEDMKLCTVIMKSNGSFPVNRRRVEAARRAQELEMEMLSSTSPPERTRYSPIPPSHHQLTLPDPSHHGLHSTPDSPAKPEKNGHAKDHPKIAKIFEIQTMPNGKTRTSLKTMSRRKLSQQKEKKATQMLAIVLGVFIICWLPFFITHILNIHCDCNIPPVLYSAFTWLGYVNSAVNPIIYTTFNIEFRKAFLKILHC

Q: For `CCN(CC)c1ccc(C=O)c(O)c1`, which Potency is on record?
A: inactive

Q: Which Potency does the source give for `Nc1cc([N+](=O)[O-])ccc1Cl` here?
A: inactive

Q: `COc1cccc(OC)c1C(=O)N[C@@H]1C(=O)N2[C@@H]1SC(C)(C)[C@@H]2C(=O)O` was tested. Which Potency did it give?
A: inactive

Q: For `O=Cc1ccc(C(=O)O)cc1`, which Potency is on record?
A: inactive

Q: `CC(=O)N(CC(O)CO)c1c(I)c(C(=O)NCC(O)CO)c(I)c(C(=O)NCC(O)CO)c1I` (stereo not given) was tested. Which Potency did it give?
A: inactive

Q: With `CC(=O)CC(C)(C)C1CCCCC1` as the compound, how does the Potency read?
A: inactive

Q: With `CC(C)(C)OCC1CO1` (stereo not given) as the compound, how does the Potency read?
A: inactive

Q: `O=C(O)c1cccnc1C(=O)O` was tested. Which Potency did it give?
A: inactive

Q: Which Potency does the source give for `NNc1nncc2ccccc12` here?
A: inactive and 10.3 µM (active)

Q: `CC1CC(OC(=O)c2ccccc2O)CC(C)(C)C1` (stereo not given) was tested. Which Potency did it give?
A: inactive

Q: For `CCCCCCCC/C=C\CCCCCCCC(=O)OCCCC`, which activity change, negative = inhibition is on record?
A: -12.5% [at 18.9 µM] (inactive)

Q: `C1CSCCS1` was tested. Which Potency did it give?
A: inactive

Q: `COc1cc(C(=O)N2CCCCCCC2)cc(OC)c1OC` was tested. Which Potency did it give?
A: inactive

Q: For `CC(=O)NCc1c(I)c(NC(C)=O)c(I)c(C(=O)O)c1I`, which Potency is on record?
A: inactive

Q: Which Potency does the source give for `CCCCCC=O` here?
A: inactive

Q: `CS(C)(=O)=O` was tested. Which Potency did it give?
A: inactive

Q: With `O=C[O][Al]([O]C=O)[O]C=O` as the compound, how does the Potency read?
A: inactive

Q: `O=C(O)CCc1ccccc1` was tested. Which Potency did it give?
A: inactive

Q: `C1CN(CCOCCN2CCOCC2)CCO1` was tested. Which Potency did it give?
A: inactive

Q: For `C=CCc1cc(OC)c(O)c(C(=O)NCCO)c1`, which Potency is on record?
A: inactive

Q: Which Potency does the source give for `O=[N+]([O-])c1ccc(F)cc1F` here?
A: inactive

Q: For `FC(F)(F)C(Cl)(Cl)Cl`, which Potency is on record?
A: inactive

Q: With `CCOC(=O)O[C@]1(C(=O)OCCl)CC[C@H]2[C@@H]3CCC4=CC(=O)C=C[C@]4(C)[C@H]3[C@@H](O)C[C@@]21C` as the compound, how does the Potency read?
A: inactive

Q: For `Cc1ccc2ccccc2c1[N+](=O)[O-]`, which Potency is on record?
A: inactive

Q: How did the Potency turn out when `CC(C=O)c1ccccc1` (stereo not given) was run?
A: inactive

Q: How did the Potency turn out when `CC(=O)N(c1onc(C)c1C)S(=O)(=O)c1ccc(N)cc1` was run?
A: inactive

Q: How did the Potency turn out when `O=C(O)CNC(=O)c1ccc(CO)o1` was run?
A: inactive

Q: For `CC(C)CCCC(C)CCO` (stereo not given), which Potency is on record?
A: inactive

Q: How did the Potency turn out when `CC(C)(C)OC=O` was run?
A: inactive

Q: With `O=C1CCC(=O)N1` as the compound, how does the Potency read?
A: inactive

Q: For `CC(=O)Nc1ccc(N=Nc2cc(C)ccc2O)cc1`, which Potency is on record?
A: inactive

Q: With `C=C1[C@H]2CC[C@@H]3[C@H]2C(C)(C)CCC[C@]13C` as the compound, how does the Potency read?
A: inactive

Q: For `CNCCO`, which Potency is on record?
A: inactive

Q: Which Potency does the source give for `CC(=O)c1cc(C)oc1C` here?
A: inactive

Q: With `CO[Si](OC)(OC)c1ccccc1` as the compound, how does the Potency read?
A: inactive

Q: With `CCC1CCCCC1` as the compound, how does the Potency read?
A: inactive

Q: `O=C1OC[C@H](Cc2cccc(O)c2)[C@H]1Cc1cccc(O)c1` was tested. Which Potency did it give?
A: inactive

Q: `Cc1nc(-c2ccc3c(c2)CCN(CCC2CCC(NC(=O)/C=C/c4ccc(F)cc4)CC2)CC3)no1` (stereo not given) was tested. Which Potency did it give?
A: inactive

Q: With `CCCCCCCCc1ccc(Nc2ccc(CCCCCCCC)cc2)cc1` as the compound, how does the Potency read?
A: inactive

Q: How did the Potency turn out when `c1ccc(CSCc2ccccc2)cc1` was run?
A: inactive

Q: Which Potency does the source give for `C=CC(=O)CCCCC` here?
A: inactive

Q: How did the Potency turn out when `NNS(=O)(=O)c1ccc(Oc2ccc(S(=O)(=O)NN)cc2)cc1` was run?
A: inactive

Q: For `Cc1ccc(C2OC[C@@H]3OC(c4ccc(C)cc4)O[C@H]([C@H](O)CO)[C@@H]3O2)cc1` (stereo not given in full), which Potency is on record?
A: inactive

Q: `CN(C1CCCCC1)S(=O)(=O)c1ccccc1N` was tested. Which Potency did it give?
A: inactive

Q: For `CN(C)N=Nc1ccccc1`, which Potency is on record?
A: inactive

Q: How did the Potency turn out when `CC(=O)OC[C@H]1O[C@@H](OC(C)=O)[C@H](OC(C)=O)[C@@H]1OC(C)=O` was run?
A: inactive

Q: Which Potency does the source give for `N=C(N)c1ccccc1` here?
A: inactive

Q: How did the Potency turn out when `CC(=O)C1(C)CC2=C(CCCC2(C)C)CC1C` (stereo not given) was run?
A: inactive

Q: `CC1=CC[C@@H](C(C)(C)O)CC1` was tested. Which Potency did it give?
A: inactive

Q: `C[Si](C)=O` was tested. Which activity change, negative = inhibition did it give?
A: 6.58% [at 8.38 µM] (inactive)

Q: For `CNc1ccccc1`, which Potency is on record?
A: inactive

Q: How did the Potency turn out when `CCC(C)(C)CC` was run?
A: inactive

Q: With `C=C(C)C(=O)OCCOP(=O)(O)O` as the compound, how does the Potency read?
A: inactive

Q: With `O=S(O)CO` as the compound, how does the Potency read?
A: inactive

Q: `CCCC(=O)OCc1ccccc1` was tested. Which Potency did it give?
A: inactive

Q: `F[Si-2](F)(F)(F)(F)F` was tested. Which Potency did it give?
A: inactive

Q: How did the Potency turn out when `CO[Si](CCCCl)(OC)OC` was run?
A: inactive

Q: Which Potency does the source give for `CCCc1ccccc1` here?
A: inactive

Q: For `CCOC(=O)c1ccccc1C`, which Potency is on record?
A: inactive

Q: With `FC(F)(F)C(F)(F)C(F)(F)C(F)(F)C(F)(F)C(F)(F)CCI` as the compound, how does the Potency read?
A: inactive

Q: For `C=C(C)[C@@H]1CCC2=CCC[C@@H](C)[C@]2(C)C1`, which Potency is on record?
A: inactive

Q: How did the Potency turn out when `O=C[C@H](O)[C@H](O)[C@H](O)CO` was run?
A: inactive

Q: How did the Potency turn out when `CCC(C)(C)C1CCC(OC)CC1` (stereo not given) was run?
A: inactive

Q: Which Potency does the source give for `CC(C)CCCO` here?
A: inactive

Q: Which Potency does the source give for `COc1cc(CCC(C)=O)ccc1O` here?
A: inactive

Q: How did the Potency turn out when `CC(CC=O)CC(C)(C)C` (stereo not given) was run?
A: inactive

Q: Which Potency does the source give for `CCCCCCCCN(C)C` here?
A: inactive

Q: How did the Potency turn out when `NC(=S)N/N=C/c1cccnc1` was run?
A: inactive

Q: `OCc1c2ccccc2cc2ccccc12` was tested. Which Potency did it give?
A: inactive

Q: `COc1cccc(OC)c1` was tested. Which Potency did it give?
A: inactive

Q: Which Potency does the source give for `O=C1Cc2cc(Cl)ccc2N1` here?
A: inactive

Q: With `CC(C)(CCl)c1ccccc1` as the compound, how does the Potency read?
A: inactive

Q: Which Potency does the source give for `CCN(CC)CC(=O)OCC(=O)[C@@]1(O)CC[C@H]2[C@@H]3CCC4=CC(=O)CC[C@]4(C)[C@H]3[C@@H](O)C[C@@]21C` here?
A: inactive

Q: `CCCCC(CC)C(=O)OCCOCCOCCOC(=O)C(CC)CCCC` (stereo not given) was tested. Which Potency did it give?
A: inactive

Q: With `C/C=C/c1ccc(OC)c(OC)c1` as the compound, how does the Potency read?
A: inactive

Q: For `CC(C)(CC(=O)O)C(=O)O`, which Potency is on record?
A: inactive

Q: `O=C(/N=N/C(=O)OCc1ccccc1)OCc1ccccc1` was tested. Which Potency did it give?
A: inactive

Q: Which Potency does the source give for `C=CCn1cc[n+](C)c1` here?
A: inactive

Q: How did the Potency turn out when `CC(=O)N[C@H]1[C@H]([C@H](O)[C@H](O)CO)OC(C(=O)O)=C[C@@H]1N=C(N)N` was run?
A: inactive

Q: `CC(=O)/C=C/c1ccco1` was tested. Which Potency did it give?
A: inactive

Q: For `NS(=O)(=O)c1ccc(NC(=O)CCC(=O)O)cc1`, which Potency is on record?
A: inactive

Q: With `Cc1ccc(C(C)c2ccc(C)c(C)c2)cc1C` as the compound, how does the Potency read?
A: inactive

Q: `O=C(O)CNC(=O)c1ccccc1I` was tested. Which Potency did it give?
A: inactive

Q: Which Potency does the source give for `CC(C)OC(C)C` here?
A: inactive

Q: With `C=CCOC(=O)CCCCCCCC` as the compound, how does the Potency read?
A: inactive

Q: For `CCCCC(CC)COCCC#N` (stereo not given), which Potency is on record?
A: inactive

Q: For `COc1cc(C(=O)N2CCOCC2)cc(OC)c1OC`, which Potency is on record?
A: inactive

Q: How did the Potency turn out when `O=C(c1ccccc1)C1(O)CCCCC1` was run?
A: inactive

Q: With `CCCC(=O)OCC(COC(=O)CCC)OC(=O)CCC` as the compound, how does the Potency read?
A: inactive

Q: Which Potency does the source give for `COC(/C=C(\C)CCC=C(C)C)OC` here?
A: inactive

Q: Which Potency does the source give for `O=c1[nH]c(=O)c2cn[nH]c2[nH]1` here?
A: inactive

Q: Which Potency does the source give for `FC(F)(F)C(Cl)Br` (stereo not given) here?
A: inactive

Q: With `Cc1cc(C)c(N=Nc2c(O)c(S(=O)(=O)O)cc3cc(S(=O)(=O)O)ccc23)cc1C` as the compound, how does the activity change, negative = inhibition read?
A: 0.169% [at 8.38 µM] (inactive)

Q: Which Potency does the source give for `C=C(C)C(=O)OCCC(F)(F)C(F)(F)C(F)(F)C(F)(F)C(F)(F)C(F)(F)F` here?
A: inactive

Q: `COC(=O)c1cc(Cl)c(NC(C)=O)cc1OC` was tested. Which Potency did it give?
A: inactive

Q: How did the Potency turn out when `CC(CO)c1ccccc1` (stereo not given) was run?
A: inactive

Q: With `CC(C)=O` as the compound, how does the Potency read?
A: inactive

Q: With `CC[N+](C)(C)c1cccc(O)c1` as the compound, how does the Potency read?
A: inactive

Q: `CCN(CC#N)c1cccc(C)c1` was tested. Which Potency did it give?
A: inactive

Q: For `O=S(=O)(O)C(F)(F)F`, which Potency is on record?
A: inactive
